# From PubChem BioAssay (NCATS)
# Values without a mark were called inactive. Inconclusive results are not listed. Entries that show only a call come without a potency. Activity calls are given as the source filed them. Unless noted, calls come from the whole dose curve; as a rule, active = well fitted curve in the direction sought with a large enough effect; inconclusive = small, poorly fitted or top-dose-only effect, or another doubt; inactive = no such curve, though single readings can be large; an effect the other way counts as inactive or inconclusive.
# Assays:
# [1] = molecular target: Guanine nucleotide-binding protein G(i) subunit alpha-1 (Homo sapiens) (UniProt P63096); assay: qHTS Assay for Inhibitors of RGS12 GoLoco Motif Activity (Green Fluorophore) (AID 879);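 note: negative values mean loss of peptide binding seen as reduced polarization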
# Procedure, shortened: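 A drop in FITC polarization marked displacement of the FITC-tagged RGS12 GoLoco peptide (10 nM) from Gαi1 (50 nM). Compounds were incubated 10 min at room temperature in Tris pH 7.5 buffer containing 150 mM NaCl, 0.1 mM GDP and 0.05% NP40; unlabeled peptide titration served as control.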
# [2] = qHTS Assay for Identification of Small Molecule Antagonists for NFkB Signaling Pathway (AID 895; active = well fitted inhibition curve with a large enough effect in the signal ratio, with a control signal flat, not every such curve was filed as active; the % refers to the signal ratio; note: potency is the fitted concentration of half-maximal effect)
# Procedure, shortened: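 NFkB-bla ME-180 cervical carcinoma cells with beta-lactamase reporter under NFkB response element; compounds added, then TNF alpha at 10 pM final (EC50), 5 h at 37 C. LiveBLAzer substrate 2 h, room temperature; emission 460/530 nm at 405 nm excitation.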
# [3] = Cellular Toxicity (caspase-3) Hek293 (AID 664); settings: HEK293 caspase-3 activation, DMSO = 0%, 100 µM tamoxifen = 100%; at 92.2 µM (top of the series);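 note: cells exposed to compound for 16 h at 37 °C before readout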
# Procedure, shortened: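 Luminescent Caspase-Glo 3/7 readout (aminoluciferin release) in HEK293 cells after 16 h compound treatment, 37 °C. Normalization: DMSO = basal, 100 uM tamoxifen = 100% stimulation. Concentration-response fitted with standard Hill equation for AC50.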
# [4] = Cellular Toxicity (caspase-3) N2a (AID 665);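 note: compound exposure lasted 16 h at 37 °C before readout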
# Procedure, shortened: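 Luminescent Caspase-Glo 3/7 readout in N2a mouse neuroblastoma cells after 16 h compound exposure at 37 °C. Signal scaled to DMSO (basal) and 10 uM staurosporine (100%). Concentration-response fitted with Hill equation for AC50.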
# [5] = Cellular Toxicity (caspase-3) NIH 3T3 (AID 666)
# Procedure, shortened: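 NIH 3T3, 1000 cells/well, 5 hr settle then 16 hr compound at 37°C; Caspase-Glo 3/7, 20 min RT, luminescence. DMSO = basal, 100 uM tamoxifen = 100%. Hill-equation AC50, qHTS.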
# [6] = molecular target: Cytochrome P450 2C9 (Homo sapiens) (UniProt P11712); assay: qHTS Assay for Inhibitors and Substrates of Cytochrome P450 2C9 (AID 883); note: nearly all actives have a fitted effect of over 60% in size
# Procedure, shortened: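 CYP2C9 deoxyluciferin hydroxylation, 37C, 60 min with NADPH regeneration; 10nM enzyme, 100uM Luciferin-H (KM). Glo detection reagent stopped reaction; luminescence normalized to sulphaphenazole (57uM) full inhibition.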
# [7] = molecular target: Cytochrome P450 3A4 (Homo sapiens) (UniProt P08684); assay: qHTS Assay for Inhibitors and Substrates of Cytochrome P450 3A4 (AID 884); note: nearly all actives have a fitted effect of over 50% in size
# Procedure, shortened: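 Luminescent readout of luciferin produced by CYP3A4 (20 nM) dealkylation of Luciferin-PPXE, 25 uM (its KM). NADPH-driven reaction ran 60 min at RT after 10 min compound preincubation; data scaled to 57 uM ketoconazole as 100% inhibition.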
# [8] = molecular target: Cytochrome P450 2D6 (Homo sapiens) (UniProt P10635); assay: qHTS Assay for Inhibitors and Substrates of Cytochrome P450 2D6 (AID 891);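 note: luciferin methyl ether substrate demethylated by CYP2D6 with NADPH regeneration; nearly all actives have a fitted effect of over 60% in size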
# Procedure, shortened: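 Luminescent read-out of luciferin formed by 5 nM human CYP2D6 demethylating 30 uM Luciferin-ME EGE (Km level) over 60 min at room temperature after NADPH regeneration addition. Data normalized to full inhibition by 1.43 uM quinidine.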
# [9] = molecular target: Cytochrome P450 2C19 (Homo sapiens) (UniProt P33261); assay: qHTS Assay for Inhibitors and Substrates of Cytochrome P450 2C19 (AID 899); note: nearly all actives have a fitted effect of over 60% in size
# Procedure, shortened: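 In 50mM KPO4, the reaction held 5nM enzyme and KM-level (10uM) Luciferin-H EGE; it ran 60 min at 37C after NADPH regeneration and a 10 min compound preincubation. Luminescence values were scaled to 57uM ketoconazole as complete inhibition.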
# [10] = molecular target: Cytochrome P450 3A4 (Homo sapiens) (UniProt P08684); assay: qHTS Assay for Activators of Cytochrome P450 3A4 (AID 885); note: nearly all actives have a fitted effect of over 65% in size
# Procedure, shortened: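 Using 20nM recombinant human CYP3A4 in potassium phosphate (200mM), substrate Luciferin-PPXE at 25uM, luminescent luciferin detection followed a 60-min RT NADPH reaction; data scaled to 57 uM ketoconazole.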
# Sequence of Guanine nucleotide-binding protein G(i) subunit alpha-1 (Homo sapiens) (P63096 whole entry, looked up): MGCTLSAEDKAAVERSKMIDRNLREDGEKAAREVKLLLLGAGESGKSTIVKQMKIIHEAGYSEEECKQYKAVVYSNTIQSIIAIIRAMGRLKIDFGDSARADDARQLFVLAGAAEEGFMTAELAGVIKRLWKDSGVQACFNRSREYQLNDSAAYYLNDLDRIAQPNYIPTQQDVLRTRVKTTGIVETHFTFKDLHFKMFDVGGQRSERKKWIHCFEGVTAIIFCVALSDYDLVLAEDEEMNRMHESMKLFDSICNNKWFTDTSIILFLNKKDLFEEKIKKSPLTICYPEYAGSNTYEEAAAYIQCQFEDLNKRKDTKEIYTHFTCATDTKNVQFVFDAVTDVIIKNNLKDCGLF
# Sequence of Cytochrome P450 3A4 (Homo sapiens) (P08684 whole entry, looked up): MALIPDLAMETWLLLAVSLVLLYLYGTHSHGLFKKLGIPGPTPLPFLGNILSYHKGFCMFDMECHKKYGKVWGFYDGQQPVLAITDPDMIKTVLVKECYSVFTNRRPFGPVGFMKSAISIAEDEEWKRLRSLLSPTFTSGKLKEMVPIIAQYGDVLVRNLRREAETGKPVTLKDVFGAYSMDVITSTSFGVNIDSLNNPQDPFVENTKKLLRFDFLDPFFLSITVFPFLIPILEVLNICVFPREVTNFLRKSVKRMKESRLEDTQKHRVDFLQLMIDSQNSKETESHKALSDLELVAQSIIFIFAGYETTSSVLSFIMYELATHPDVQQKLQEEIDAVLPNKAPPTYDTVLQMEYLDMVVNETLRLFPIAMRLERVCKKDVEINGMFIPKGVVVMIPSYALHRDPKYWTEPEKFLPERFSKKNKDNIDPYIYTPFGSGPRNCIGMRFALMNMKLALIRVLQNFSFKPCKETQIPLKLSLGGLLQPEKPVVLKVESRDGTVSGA
# Sequence of Cytochrome P450 2C9 (Homo sapiens) (P11712 whole entry, looked up): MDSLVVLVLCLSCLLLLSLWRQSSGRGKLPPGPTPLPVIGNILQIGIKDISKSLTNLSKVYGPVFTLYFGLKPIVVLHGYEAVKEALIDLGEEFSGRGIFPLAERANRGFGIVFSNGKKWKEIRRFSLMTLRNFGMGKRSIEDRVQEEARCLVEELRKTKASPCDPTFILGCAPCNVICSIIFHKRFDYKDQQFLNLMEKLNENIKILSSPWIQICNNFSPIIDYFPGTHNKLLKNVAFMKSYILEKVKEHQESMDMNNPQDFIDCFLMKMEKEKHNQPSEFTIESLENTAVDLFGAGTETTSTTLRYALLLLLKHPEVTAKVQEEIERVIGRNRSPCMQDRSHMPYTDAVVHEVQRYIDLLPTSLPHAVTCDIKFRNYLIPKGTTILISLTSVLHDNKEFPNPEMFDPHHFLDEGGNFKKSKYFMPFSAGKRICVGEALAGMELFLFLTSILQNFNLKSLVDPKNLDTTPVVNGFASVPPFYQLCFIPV
# Sequence of Cytochrome P450 2C19 (Homo sapiens) (P33261 whole entry, looked up): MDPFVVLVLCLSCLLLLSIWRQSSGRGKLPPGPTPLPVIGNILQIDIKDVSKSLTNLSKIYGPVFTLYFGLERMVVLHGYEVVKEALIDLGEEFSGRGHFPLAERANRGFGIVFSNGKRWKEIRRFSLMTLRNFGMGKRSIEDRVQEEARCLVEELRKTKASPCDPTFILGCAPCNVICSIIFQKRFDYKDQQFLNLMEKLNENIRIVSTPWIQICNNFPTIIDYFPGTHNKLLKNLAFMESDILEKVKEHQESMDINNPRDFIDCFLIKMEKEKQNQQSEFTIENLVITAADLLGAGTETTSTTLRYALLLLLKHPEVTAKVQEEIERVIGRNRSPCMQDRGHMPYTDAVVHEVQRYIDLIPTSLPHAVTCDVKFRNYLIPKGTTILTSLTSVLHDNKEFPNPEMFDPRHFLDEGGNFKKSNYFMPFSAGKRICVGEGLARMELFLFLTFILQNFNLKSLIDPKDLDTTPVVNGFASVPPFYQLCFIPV
# Sequence of Cytochrome P450 2D6 (Homo sapiens) (P10635 whole entry, looked up): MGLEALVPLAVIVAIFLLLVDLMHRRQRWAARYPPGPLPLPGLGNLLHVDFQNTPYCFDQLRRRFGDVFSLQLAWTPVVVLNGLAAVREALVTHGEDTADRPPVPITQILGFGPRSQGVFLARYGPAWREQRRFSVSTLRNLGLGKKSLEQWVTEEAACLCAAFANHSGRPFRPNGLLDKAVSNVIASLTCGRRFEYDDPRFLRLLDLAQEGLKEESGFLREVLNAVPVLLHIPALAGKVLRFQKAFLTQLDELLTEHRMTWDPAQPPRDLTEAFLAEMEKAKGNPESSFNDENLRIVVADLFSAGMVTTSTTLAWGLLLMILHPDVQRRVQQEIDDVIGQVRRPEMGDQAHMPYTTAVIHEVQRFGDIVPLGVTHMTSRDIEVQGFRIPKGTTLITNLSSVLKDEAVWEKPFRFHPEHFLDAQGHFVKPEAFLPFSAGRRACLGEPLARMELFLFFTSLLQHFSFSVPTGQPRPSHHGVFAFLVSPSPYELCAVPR
structure (smiles),measurement,setting,value
CC(C)(C)NC(=O)[C@H]1CC[C@H]2[C@@H]3CC[C@H]4NC(=O)C=C[C@]4(C)[C@H]3CC[C@]12C,outcome,[1],inactive
COc1cc2ncnc(Nc3cccc(Cl)c3)c2cc1OC,outcome,[1],inactive
same,Potency,[2],15.8 µM (active)
N=C(N)c1ccc(OCCCCCOc2ccc(C(=N)N)cc2)cc1,caspase-3 activation,[3],3%
same,outcome,[4],inactive
same,Potency,[5],inactive
Cc1noc(NS(=O)(=O)c2ccc(N)cc2)c1C,caspase-3 activation,[3],-1.11%
same,outcome,[4],inactive
same,Potency,[5],inactive
same,outcome,[6],inactive
same,outcome,[7],inactive
O=C(O)c1cc(=O)[nH]c(=O)[nH]1,caspase-3 activation,[3],-0.467%
same,outcome,[4],inactive
same,Potency,[5],inactive
same,outcome,[7],inactive
NC(=O)c1cccc(N)c1,outcome,[1],inactive
same,outcome,[6],inactive
same,Potency,[8],inactive
same,Potency,[2],inactive
same,Potency,[9],inactive
Cc1nnc(NS(=O)(=O)c2ccc(N)cc2)s1,caspase-3 activation,[3],-0.508%
same,outcome,[4],inactive
same,Potency,[5],inactive
same,outcome,[7],inactive
NC(N)=NC(N)=NCCc1ccccc1,caspase-3 activation,[3],-0.745%
same,outcome,[4],inactive
same,Potency,[5],inactive
O=C(N[C@H](CO)[C@H](O)c1ccc([N+](=O)[O-])cc1)C(Cl)Cl,caspase-3 activation,[3],1.63%
same,outcome,[4],inactive
same,Potency,[5],inactive
NNC(=O)c1ccncc1,caspase-3 activation,[3],0.113%
same,outcome,[4],inactive
same,Potency,[5],inactive
same,outcome,[10],inactive
OCc1ccc(-c2nn(Cc3ccccc3)c3ccccc23)o1,outcome,[1],inactive
same,outcome,[10],inactive
same,Potency,[2],8.91 µM (active)
Cc1ccnc2c1NC(=O)c1cccnc1N2C1CC1,caspase-3 activation,[3],-0.521%
same,outcome,[4],inactive
same,Potency,[5],inactive
same,outcome,[7],inactive
COC(=O)Nc1nc2ccc(C(=O)c3ccccc3)cc2[nH]1,outcome,[6],inactive
same,outcome,[7],inactive
CC(=O)Oc1ccccc1C(=O)Nc1ncc([N+](=O)[O-])s1,caspase-3 activation,[3],-8.75%
same,outcome,[4],inactive
CCOC(=O)c1ccc(OC(=O)CCCCCN=C(N)N)cc1,outcome,[6],inactive
